2 compounds from PubChem BioAssay (NCATS) can be followed below.

Several values for one entry are separate records, joined by “and”; a condition that tells them apart may be missing. Equal values may be shown once. Values without a mark were called inactive. Inconclusive results are not listed. Activity calls are given as the source filed them. Unless noted, calls follow the shape of the dose curve; as a rule, active = well fitted curve in the direction sought with a large enough effect; inconclusive = small, poorly fitted or top-dose-only effect, or another doubt; inactive = no such curve, though single readings can be large; an effect the other way counts as inactive or inconclusive.

The target in test [1] is Cytochrome P450 1A2 (Homo sapiens) (UniProt P05177). The experiment in a line: p450-cyp1a2 (AID 410; calls by dose curve; also: potency is read from the fitted curve at half-maximal effect). In short, it runs like this:
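Luminescent demethylation readout: Luciferin-ME (100uM, equal to Km) turned over by 20nM CYP1A2 for 60 min at room temperature after NADPH regeneration addition, following 10 min compound preincubation. Normalization used 57 uM furafylline as full inhibition.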

Test [2] deals with Glucocorticoid receptor (Homo sapiens) (UniProt P04150). The experiment in a line: GR-GFP Redistribution (AID 450;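 active = compounds whose dose series gives a full or clear partial fitted curve of increased nuclear translocation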; also: potency is read from the fitted curve at half-maximal effect). As to conditions: U2OS GR-GFP nuclear translocation, laser cytometry, 2 h.
Chain of Glucocorticoid receptor (Homo sapiens) (P04150 whole entry, looked up, the tested form may be a part): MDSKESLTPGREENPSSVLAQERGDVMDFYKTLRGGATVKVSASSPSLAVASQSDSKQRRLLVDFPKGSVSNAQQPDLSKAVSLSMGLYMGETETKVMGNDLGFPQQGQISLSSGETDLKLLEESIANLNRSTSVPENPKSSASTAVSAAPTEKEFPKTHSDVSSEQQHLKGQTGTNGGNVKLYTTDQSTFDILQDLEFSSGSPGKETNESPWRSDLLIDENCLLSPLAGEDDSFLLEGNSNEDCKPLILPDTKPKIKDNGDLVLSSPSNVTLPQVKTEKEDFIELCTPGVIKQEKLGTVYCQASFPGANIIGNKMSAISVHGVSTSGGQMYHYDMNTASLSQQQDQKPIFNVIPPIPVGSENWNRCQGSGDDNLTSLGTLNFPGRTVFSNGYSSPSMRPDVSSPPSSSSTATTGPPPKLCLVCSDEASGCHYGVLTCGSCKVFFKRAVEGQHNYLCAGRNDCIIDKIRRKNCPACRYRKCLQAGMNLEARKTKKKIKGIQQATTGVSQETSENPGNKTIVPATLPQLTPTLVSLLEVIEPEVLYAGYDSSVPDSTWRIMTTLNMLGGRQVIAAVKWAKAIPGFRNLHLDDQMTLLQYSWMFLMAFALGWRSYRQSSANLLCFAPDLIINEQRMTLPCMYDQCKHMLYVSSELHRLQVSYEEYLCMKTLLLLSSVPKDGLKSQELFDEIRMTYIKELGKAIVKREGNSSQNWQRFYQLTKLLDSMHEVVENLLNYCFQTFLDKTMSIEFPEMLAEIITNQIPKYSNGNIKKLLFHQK
The target is the same in test [3]. The experiment in a line: GR-EFC Redistribution (AID 451; calls by dose curve; also: potency is read from the fitted curve at half-maximal effect). The following applies: CHO-K1 GR-EFC translocation, beta-gal luminescence, 2 h. In short, it runs like this: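 CHO-K1 cells stably expressing nuclear-localized β-gal enzyme acceptor and GR fused C-terminally to the enzyme donor fragment; ligand-driven nuclear translocation restores β-gal by complementation. Compounds titrated up to 46 uM final, 2 h at 37 °C; luminescence read.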

The target in test [4] is Mitogen-activated protein kinase 10 (Mus musculus) (UniProt Q61831). The experiment in a line: JNK3 AlphaScreen Assay (AID 530; active = well fitted curve in either direction with a large enough effect, not every such curve was filed as active;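 also: kinase came from lysate of stimulated human HepG2 cells; signal reports phosphorylation of biotinylated GST-cJun 1-79 at Ser73 with 10 µM ATP; series mostly up to about 57 µM; % is scaled to controls: 0 for no effect and ±100 for the full control effect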). In short, it runs like this: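 Phosphorylation of biotinylated GST-cJun(1-79) at Ser73 is measured by AlphaScreen proximity luminescence. Enzyme is JNK3 in HepG2 lysates activated with interleukin-1beta and tumor necrosis factor alpha; ATP is 10 uM final.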
Background: Bead proximity is the source of the signal in Alpha formats.

The target in test [5] is Cytochrome P450 3A4 (Homo sapiens) (UniProt P08684). Nature of the test: qHTS Assay for Inhibitors and Substrates of Cytochrome P450 3A4 (AID 884). Also: potency is read from the fitted curve at half-maximal effect; nearly all actives have a fitted effect of over 50% in size. In a few lines: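 Luminescent readout of luciferin produced by CYP3A4 (20 nM) dealkylation of Luciferin-PPXE, 25 uM (its KM). NADPH-driven reaction ran 60 min at RT after 10 min compound preincubation; data scaled to 57 uM ketoconazole as 100% inhibition.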
Chain of Cytochrome P450 3A4 (Homo sapiens) (P08684 whole entry, looked up): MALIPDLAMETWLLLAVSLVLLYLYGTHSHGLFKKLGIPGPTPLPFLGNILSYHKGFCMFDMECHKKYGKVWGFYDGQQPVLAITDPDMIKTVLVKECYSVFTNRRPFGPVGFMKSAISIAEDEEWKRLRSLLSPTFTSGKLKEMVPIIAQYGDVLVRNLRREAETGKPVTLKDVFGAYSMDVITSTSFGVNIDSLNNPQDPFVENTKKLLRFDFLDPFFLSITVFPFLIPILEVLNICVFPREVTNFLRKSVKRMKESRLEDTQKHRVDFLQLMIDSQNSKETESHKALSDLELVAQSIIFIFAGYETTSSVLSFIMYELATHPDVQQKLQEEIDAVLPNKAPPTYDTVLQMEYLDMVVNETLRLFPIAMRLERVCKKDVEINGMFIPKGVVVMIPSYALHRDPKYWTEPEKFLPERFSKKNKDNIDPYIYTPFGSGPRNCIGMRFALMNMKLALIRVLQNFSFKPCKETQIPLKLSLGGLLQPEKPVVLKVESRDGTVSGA
(Quantitative high-throughput screening tests each substance at several concentrations.)

For test [6] the target is unchanged. Nature of the test: qHTS Assay for Activators of Cytochrome P450 3A4 (AID 885). Also: nearly all actives have a fitted effect of over 65% in size. In short, it runs like this: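 CYP3A4 activity: Luciferin-PPXE O-dealkylation, 25uM substrate, 200mM KPO4, RT throughout. Read-out is luciferase luminescence; higher values reflect activation.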
For test [7], the target named is Ubiquitin carboxyl-terminal hydrolase 1 (Homo sapiens) (UniProt O94782). Nature of the test: Inhibitors of USP1/UAF1: Pilot qHTS (AID 504865). Also: potency is read from the fitted curve at half-maximal effect; nearly all actives have a fitted effect of over 35% in size. In short, it runs like this:
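In 50mM HEPES pH 7.8 containing 0.5mM EDTA, 1mM TCEP, 0.1 mg/ml BSA and 0.01% Tween-20, 1nM USP1/UAF1 is exposed to compound for 15 min, then Ub-Rho (150nM final) is added and fluorescence is read over time.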

The test system of test [8] is Zika virus NS2B-NS3 protease. Nature of the test: Primary screen GU AMC qHTS for Zika virus inhibitors (AID 1347154).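 Also: 0% = no-inhibitor control and -100% = no-enzyme control; nearly all actives have a fitted effect of over 70% in size.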 In a few lines: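 Unlinked Zika NS2B hydrophilic domain/NS3 protease domain noncovalent complex (25 nM final) in 10 mM Tris-HCl pH 8.0, 0.01% Tween 20, with AMC peptide substrate. Fluorescence (ex 340, em 450 nm) change over 15 min, room temperature; percent inhibition fitted to 4-parameter Hill equation.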

The nature of test [9]: Confirmatory qHTS for small molecule stabilizers of the endoplasmic reticulum resident proteome: Secreted ER Calcium Modulated Protein (SERCaMP) assay (AID 1508628). Also: potency is read from the fitted curve at half-maximal effect; nearly all actives have a fitted effect of over 40% in size. In a few lines: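 Reporter secretion upon ER calcium depletion (100 nM thapsigargin, 4 h, 37C) is measured as medium luminescence with coelenterazine, after 16 h compound pretreatment of SH-SY5Y-GLuc-SERCaMP cells; primary at three concentrations up to 38.3 uM, follow-up at 11 (up to 76.6 uM).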

Test [10] has as its target 3',5'-cyclic-AMP phosphodiesterase 4B (Homo sapiens) (UniProt Q07343). Nature of the test: qHTS Assay for Inhibitors of PDE-IV (AID 607; active = well fitted activation curve with a large enough effect in the main read-out, with a control signal flat, not every such curve was filed as active; also: % of control where 0% means no effect). In short, it runs like this: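 ACTOne HEK293 cells carry a modified cAMP-gated CNG channel and express endogenous PDE4; plated 1000 cells/well, compounds up to 22.9 uM final. Membrane-potential dye fluorescence (ex 535/em 590) was read; parental cells received 10 uM forskolin + 100 uM RO 20-1724.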

The target of test [11] is DNA dC->dU-editing enzyme APOBEC-3G (Homo sapiens) (UniProt Q9HC16). Nature of the test: qHTS for inhibitors of Vif-A3G interactions: Validation (AID 588379). Also: 0% is about no effect. In a few lines: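 Yellow fluorescence (Ex 488, Em 500-530) of Vif-coexpressing HeLa A3G-eYFP cells, scanned by Acumen cytometer, reports blocked A3G degradation. Cells plated at 700/well overnight at 37 deg C before compound addition, then a further overnight compound incubation at 37 deg C.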
Chain of DNA dC->dU-editing enzyme APOBEC-3G (Homo sapiens) (Q9HC16 whole entry, looked up): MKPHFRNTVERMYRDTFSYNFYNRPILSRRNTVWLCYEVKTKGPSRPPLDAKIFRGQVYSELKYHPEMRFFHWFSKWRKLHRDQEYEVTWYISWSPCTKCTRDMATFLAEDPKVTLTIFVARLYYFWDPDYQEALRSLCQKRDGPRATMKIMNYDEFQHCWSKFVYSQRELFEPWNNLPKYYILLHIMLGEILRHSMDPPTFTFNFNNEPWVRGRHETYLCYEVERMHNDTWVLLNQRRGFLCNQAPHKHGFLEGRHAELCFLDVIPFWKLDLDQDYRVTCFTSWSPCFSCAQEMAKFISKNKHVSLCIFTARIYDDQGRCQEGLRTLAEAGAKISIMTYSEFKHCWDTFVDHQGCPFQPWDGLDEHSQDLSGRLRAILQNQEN

The nature of test [12]: Cell Viability qHTS for small molecule stabilizers of the endoplasmic reticulum resident proteome (AID 1508629).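 Also: human SH-SY5Y neuroblastoma cells carrying the GLuc-SERCaMP reporter; compound exposure about 46 h in total before the viability read; % is scaled to controls: 0 for no effect and ±100 for the full control effect.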 As to conditions: cell viability counter-screen, 100 nM thapsigargin for final 4 h.

Chain of Ubiquitin carboxyl-terminal hydrolase 1 (Homo sapiens) (O94782 whole entry, looked up): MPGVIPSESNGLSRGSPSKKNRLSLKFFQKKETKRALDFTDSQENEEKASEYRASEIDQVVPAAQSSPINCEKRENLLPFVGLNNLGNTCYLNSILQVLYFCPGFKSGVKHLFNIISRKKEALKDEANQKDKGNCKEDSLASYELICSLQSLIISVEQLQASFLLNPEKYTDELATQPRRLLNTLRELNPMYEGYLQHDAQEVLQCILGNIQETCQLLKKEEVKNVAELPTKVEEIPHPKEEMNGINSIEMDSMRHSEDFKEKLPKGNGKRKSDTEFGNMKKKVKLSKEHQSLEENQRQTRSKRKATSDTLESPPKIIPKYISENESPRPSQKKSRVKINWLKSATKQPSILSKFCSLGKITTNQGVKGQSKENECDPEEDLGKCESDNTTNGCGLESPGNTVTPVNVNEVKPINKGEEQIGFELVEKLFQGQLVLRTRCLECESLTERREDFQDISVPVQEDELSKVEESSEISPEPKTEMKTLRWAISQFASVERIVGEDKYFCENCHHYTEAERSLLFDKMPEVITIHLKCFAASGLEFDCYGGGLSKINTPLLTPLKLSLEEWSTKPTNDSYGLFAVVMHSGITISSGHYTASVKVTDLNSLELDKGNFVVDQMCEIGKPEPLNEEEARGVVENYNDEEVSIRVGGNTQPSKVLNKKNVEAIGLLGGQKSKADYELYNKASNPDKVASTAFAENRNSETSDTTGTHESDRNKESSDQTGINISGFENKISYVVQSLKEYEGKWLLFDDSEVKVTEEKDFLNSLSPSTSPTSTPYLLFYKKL
Chain of Cytochrome P450 1A2 (Homo sapiens) (P05177 whole entry, looked up): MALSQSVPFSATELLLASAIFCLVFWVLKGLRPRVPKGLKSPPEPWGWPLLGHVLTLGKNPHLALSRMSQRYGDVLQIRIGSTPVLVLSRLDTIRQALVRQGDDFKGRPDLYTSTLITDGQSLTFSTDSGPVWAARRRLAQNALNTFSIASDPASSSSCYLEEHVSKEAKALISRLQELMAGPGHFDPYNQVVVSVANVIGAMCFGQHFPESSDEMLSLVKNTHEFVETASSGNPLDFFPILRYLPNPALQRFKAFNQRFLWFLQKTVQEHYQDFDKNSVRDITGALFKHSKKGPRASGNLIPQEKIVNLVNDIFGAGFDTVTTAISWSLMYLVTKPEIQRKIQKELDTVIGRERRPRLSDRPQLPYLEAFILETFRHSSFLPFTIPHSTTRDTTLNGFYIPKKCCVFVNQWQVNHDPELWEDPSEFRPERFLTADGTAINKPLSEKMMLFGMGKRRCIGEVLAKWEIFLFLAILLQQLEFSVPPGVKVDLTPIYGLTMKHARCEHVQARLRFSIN
Chain of 3',5'-cyclic-AMP phosphodiesterase 4B (Homo sapiens) (Q07343 whole entry, looked up): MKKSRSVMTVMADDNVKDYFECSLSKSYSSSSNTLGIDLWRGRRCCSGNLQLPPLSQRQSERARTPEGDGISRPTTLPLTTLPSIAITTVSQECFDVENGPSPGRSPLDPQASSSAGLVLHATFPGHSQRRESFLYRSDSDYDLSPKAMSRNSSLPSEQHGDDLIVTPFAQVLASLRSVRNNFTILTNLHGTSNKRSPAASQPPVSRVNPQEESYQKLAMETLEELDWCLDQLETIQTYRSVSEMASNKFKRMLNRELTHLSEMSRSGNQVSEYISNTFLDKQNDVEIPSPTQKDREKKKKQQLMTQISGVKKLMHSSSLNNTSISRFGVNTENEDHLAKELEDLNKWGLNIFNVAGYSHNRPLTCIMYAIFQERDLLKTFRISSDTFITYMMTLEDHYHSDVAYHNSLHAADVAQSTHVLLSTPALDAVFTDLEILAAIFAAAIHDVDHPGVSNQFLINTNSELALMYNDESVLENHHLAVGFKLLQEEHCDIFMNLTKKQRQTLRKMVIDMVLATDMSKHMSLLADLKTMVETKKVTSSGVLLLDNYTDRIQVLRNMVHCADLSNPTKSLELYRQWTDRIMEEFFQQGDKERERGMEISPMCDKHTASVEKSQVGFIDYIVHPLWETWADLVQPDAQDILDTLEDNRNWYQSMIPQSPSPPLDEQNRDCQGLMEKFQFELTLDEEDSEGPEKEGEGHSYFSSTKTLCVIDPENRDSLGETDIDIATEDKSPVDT

As to `COc1ccc2[nH]cc(C3=CCNCC3)c2c1`, the Potency in [1] is 0.251 µM (active); in test [2], above 46 µM; in test [3] it was above 46 µM; in [5] it was 1.26 µM (active); in test [7], 44.7 µM (active); in test [9], 12.6 µM (active) and 35.5 µM (active). The compound was classed as inactive in [4]. Besides, the Potency result in test [6] and in test [8] was “inactive” in each case.
Consider `Cl.Cl.Cl.Cl.Cl.Cl.N.N.N.N.NNNNN.NNNNN.O.O.[Ru].[Ru].[Ru]`, for which the Potency in test [2] is above 46 µM; in test [3], above 46 µM; in test [7], 50.1 µM (active); in test [9], 15.8 µM (active). For the same compound, the compound was called inactive in [4]. The Potency entry in [10], in test [11] and in test [8] was “inactive” in each case. Further, the max response in test [12] is 7.14%.
